Measurements as given in PubChem BioAssay.
Values joined by “and” are separate entries in the source; they are usually repeats but may differ in a detail not shown here. Equal entries are not always repeated.

How the values were obtained:
[1] = tested on: Botulinum neurotoxin type F light chain protease (Clostridium botulinum); assay: Botulinum neurotoxin type F light chain protease inhibition, multiplex microsphere flow cytometry, validation set (AID 588459); conditions: multiplex microsphere protease substrate cleavage assay, at 10 µM, active compounds read high
[2] = biological target: Botulinum neurotoxin type A (Clostridium botulinum) (UniProt P0DPI0); assay: BoNT/A light chain protease inhibitors, biochemical, multiplex microsphere flow cytometry, validation set (AID 588460); conditions: at 10 µM, active compounds read high
Chain of Botulinum neurotoxin type A (Clostridium botulinum) (P0DPI0 whole entry, looked up): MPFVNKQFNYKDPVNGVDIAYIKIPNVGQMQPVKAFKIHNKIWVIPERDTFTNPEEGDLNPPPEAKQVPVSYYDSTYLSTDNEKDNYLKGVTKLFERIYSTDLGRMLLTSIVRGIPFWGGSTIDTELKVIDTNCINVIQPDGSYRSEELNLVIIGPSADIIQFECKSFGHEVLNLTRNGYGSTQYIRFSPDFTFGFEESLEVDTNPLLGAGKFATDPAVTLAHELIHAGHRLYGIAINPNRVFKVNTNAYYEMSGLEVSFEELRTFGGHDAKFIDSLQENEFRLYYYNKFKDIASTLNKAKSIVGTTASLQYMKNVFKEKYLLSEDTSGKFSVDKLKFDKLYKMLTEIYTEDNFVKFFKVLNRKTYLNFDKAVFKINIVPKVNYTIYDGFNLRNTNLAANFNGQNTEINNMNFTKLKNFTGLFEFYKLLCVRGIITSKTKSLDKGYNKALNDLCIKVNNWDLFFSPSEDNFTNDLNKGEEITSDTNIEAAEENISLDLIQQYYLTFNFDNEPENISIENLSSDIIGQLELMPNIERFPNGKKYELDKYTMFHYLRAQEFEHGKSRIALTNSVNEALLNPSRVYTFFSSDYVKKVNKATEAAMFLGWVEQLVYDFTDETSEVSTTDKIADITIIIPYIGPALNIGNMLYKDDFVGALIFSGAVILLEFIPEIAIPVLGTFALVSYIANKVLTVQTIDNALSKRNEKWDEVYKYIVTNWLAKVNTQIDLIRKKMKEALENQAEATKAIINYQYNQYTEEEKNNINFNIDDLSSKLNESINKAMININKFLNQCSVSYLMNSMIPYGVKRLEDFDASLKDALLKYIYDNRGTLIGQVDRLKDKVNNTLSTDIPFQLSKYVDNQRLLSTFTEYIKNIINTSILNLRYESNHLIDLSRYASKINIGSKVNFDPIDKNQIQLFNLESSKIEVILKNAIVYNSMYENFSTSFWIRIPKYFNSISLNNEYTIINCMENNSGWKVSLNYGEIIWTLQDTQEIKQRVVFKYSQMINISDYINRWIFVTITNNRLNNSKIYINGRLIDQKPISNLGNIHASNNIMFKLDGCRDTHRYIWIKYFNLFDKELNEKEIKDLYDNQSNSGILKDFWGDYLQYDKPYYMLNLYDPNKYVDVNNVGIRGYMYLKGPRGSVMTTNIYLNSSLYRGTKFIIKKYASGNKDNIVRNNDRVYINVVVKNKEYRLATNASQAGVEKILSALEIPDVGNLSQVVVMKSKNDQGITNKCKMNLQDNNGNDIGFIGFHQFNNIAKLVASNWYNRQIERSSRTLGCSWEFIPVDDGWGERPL

[3] = biological target: Lethal factor (Bacillus anthracis) (UniProt P15917); assay: Lethal factor protease inhibitors, Bacillus anthracis, multiplex microsphere cleavage assay, validation set (AID 588461); conditions: flow cytometry, at 10 µM, active compounds read high
Chain of Lethal factor (Bacillus anthracis) (P15917 whole entry, looked up): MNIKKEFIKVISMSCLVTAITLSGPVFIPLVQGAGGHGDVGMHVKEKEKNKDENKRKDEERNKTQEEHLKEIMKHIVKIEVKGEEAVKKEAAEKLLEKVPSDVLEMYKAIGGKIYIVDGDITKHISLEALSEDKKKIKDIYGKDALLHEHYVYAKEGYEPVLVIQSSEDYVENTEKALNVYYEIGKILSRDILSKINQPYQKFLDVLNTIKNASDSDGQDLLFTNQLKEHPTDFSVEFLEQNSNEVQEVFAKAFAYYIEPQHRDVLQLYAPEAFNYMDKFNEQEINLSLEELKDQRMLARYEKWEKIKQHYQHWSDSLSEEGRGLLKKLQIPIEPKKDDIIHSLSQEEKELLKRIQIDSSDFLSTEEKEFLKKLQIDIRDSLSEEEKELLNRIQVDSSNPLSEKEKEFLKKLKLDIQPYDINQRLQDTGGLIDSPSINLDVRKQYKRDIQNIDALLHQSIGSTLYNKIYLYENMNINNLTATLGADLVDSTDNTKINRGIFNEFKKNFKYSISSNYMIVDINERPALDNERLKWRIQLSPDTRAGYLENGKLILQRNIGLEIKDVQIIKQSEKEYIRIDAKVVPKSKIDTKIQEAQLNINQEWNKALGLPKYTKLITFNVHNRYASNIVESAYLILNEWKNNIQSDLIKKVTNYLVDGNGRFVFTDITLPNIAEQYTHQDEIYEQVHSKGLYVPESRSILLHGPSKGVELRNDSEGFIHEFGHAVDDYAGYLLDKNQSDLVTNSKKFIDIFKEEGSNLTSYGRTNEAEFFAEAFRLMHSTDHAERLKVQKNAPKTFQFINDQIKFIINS

Measured: inhibition

O=C(Nc1cccc(C(=O)O)c1)/C(=C\c1ccccc1)NC(=O)c1ccccc1
inactive: [1] 1.8% | [2] 0.3% | [3] -0.8%

O=C1N[C@@H](Cc2cnc[nH]2)C(=O)N2CCC[C@@H]12
inactive: [1] 1.2% | [2] 0.3% | [3] -5.3%

O=C1c2cccc3cccc(c23)C(=O)N1c1ccccn1
inactive: [1] -2.7% | [2] 0.1% | [3] 1.1%

O=C(Nc1ccccc1)c1ccccc1CCc1ccccc1
inactive: [1] 0.9% | [2] -3.7% | [3] 3.9%

CCOC(=O)COc1ccc2c(=O)c(-c3ccccc3)coc2c1
inactive: [1] -1.6% | [2] 1.3% | [3] 1%

Cc1oc2ccc(OC(=O)c3cccs3)cc2c1C(=O)OC(C)C
inactive: [1] -0.1% | [2] -1.1% | [3] 3.1%

Cc1cc(-c2nn(-c3ccccc3F)cc2CN2CCC(O)CC2)c(C)s1
inactive: [1] -1.7% | [2] 0.2% | [3] -1.4%

COc1ccc2cc(C(=O)OC(C)C)sc(=O)c2c1OC
inactive: [1] 0% | [2] 1.8% | [3] -5.8%

O=C(c1ccccc1)N1CCN(C(=O)c2ccccc2)CC1
inactive: [1] -0.3% | [2] -0.7% | [3] -0.8%

CN(C)CC/C=C1\c2ccccc2COc2ccccc21
inactive: [1] -0.1% | [2] -0.5% | [3] 2.2%

Cc1cc(=O)oc(C)c1C(=O)NCCC(C)C
inactive: [1] -1.3% | [2] -0.2% | [3] 4%

COC(=O)c1cc(COc2ccc3ccc(=O)oc3c2)c(C)o1
inactive: [1] -0.4% | [2] -1.4% | [3] 1%

CC12CCC(C(=O)N(CCC#N)CCC#N)(CC1=O)C2(C)C (configuration not stated)
inactive: [1] 2.1% | [2] -1.2% | [3] 1.5%

CC(C)N(Cc1nccn1C)C(=O)CC1C(=O)NCCN1Cc1ccccc1C(F)(F)F (configuration not stated)
inactive: [1] -1.2% | [2] -0.8% | [3] 0.4%

CC(=O)c1c(C)c(C)c2n1CCn1c(C)ccc1-2
inactive: [1] -0.2% | [2] -0.1% | [3] 0.9%

CN=C1c2cc3cc(OC)ccc3n2CCN1C
inactive: [1] -1.5% | [2] -0.6% | [3] -0.1%

Nc1cc(-c2ccncc2)c[nH]c1=O
inactive: [1] -3.2% | [2] -2% | [3] -5.1%

Cc1cccc(CN2CCN(C(c3ccccc3)c3ccc(Cl)cc3)CC2)c1 (configuration not stated)
inactive: [1] -0.2% | [2] -2% | [3] -9.2%

COc1ccc(C(C)N2CC34C=CC(O3)C(C(=O)OCC(C)C)C4C2=O)cc1 (configuration not stated)
inactive: [1] -1.9% | [2] -1.2% | [3] 0.2%

NC(N)=NC(N)=Nc1ccc2ccccc2c1
inactive: [1] 3.6% | [2] 1% | [3] 1.8%

Cc1nc2ccccc2n1CC(=O)NC1CCCC1
inactive: [1] -0.9% | [2] -0.2% | [3] -4.4%

Cc1ccc2ncnc(NCCCCCC(=O)O)c2c1
inactive: [1] 1.7% | [2] -1.1% | [3] -4.7%

Cc1c(OCC(=O)NC(Cc2c[nH]c3ccc(O)cc23)C(=O)O)ccc2c3c(c(=O)oc12)CCC3 (configuration not stated)
inactive: [1] 3.2% | [2] -1.1% | [3] 3.7%

COc1ccc2c(c1O)Cc1ccccc1C2=O
inactive: [1] 0% | [2] -0.7% | [3] -3.9%

CCOc1ccc(C(=O)NCC2(c3ccccc3)CCOCC2)cc1
inactive: [1] -5.3% | [2] -0.2% | [3] -6.4%

COCc1cc(=O)[nH]c(Nc2nc3ccccc3o2)n1
inactive: [1] -3.7% | [2] -0.7% | [3] 0.7%

O=c1nc2cccc3c2=c(/c1=C(\O)c1ccccc1)c1ccccc1c3=O
inactive: [1] 3.2% | [2] 0.6% | [3] -0.8%

CNc1nc(Nc2ccccc2)nc(OCC(F)(F)F)n1
inactive: [1] 0.2% | [2] 0.2% | [3] -2.5%

O=c1oc2c(CN3CCCCC3)c(O)ccc2c2c1CCCCC2
inactive: [1] 4.3% | [2] 0.5% | [3] 1.1%

Cc1ncc([N+](=O)[O-])n1CC(O)CCl (configuration not stated)
inactive: [1] 3.5% | [2] -0.1% | [3] 2.5%

CC1(C)C2CCC1(C)C(OCC[N+](C)(C)CC(=O)OC1CCCCC1)C2 (configuration not stated)
inactive: [1] -1.7% | [2] -2.1% | [3] -1.9%

Cc1nc(N)sc1C(=O)N/N=C/c1ccco1
inactive: [1] -4.3% | [2] 0.1% | [3] 0.8%

COc1ccc(-c2onc(C)c2-c2ccc(C(=O)OC(C)C)o2)c(O)c1
inactive: [1] 1.1% | [2] 0.9% | [3] 0.9%

OCCN1CCN(CCCN2c3ccccc3Sc3ccc(C(F)(F)F)cc32)CC1
inactive: [1] -3.2% | [2] -0.1% | [3] -5.1%

COc1ccc(C(=O)c2oc3ccc(Br)cc3c2NC(C)=O)cc1
inactive: [1] 0.3% | [2] -1.1% | [3] -3.6%

COc1cc2c(cc1OC)-c1cc(NC3CCCCCC3)nc(=O)n1CC2
inactive: [1] -2.3% | [2] -1.4% | [3] -7.4%

CC1(C)OC2OC(C(=O)N/N=C/c3ccccc3F)C3OC(C)(C)OC3C2O1 (configuration not stated)
inactive: [1] 2.6% | [2] -1.3% | [3] -1.9%

Cc1cc(OC(C(=O)O)c2ccccc2)c2c(C)c(Cc3ccccc3)c(=O)oc2c1 (configuration not stated)
inactive: [1] 2% | [2] -0.1% | [3] 1.7%

CCCCC[C@H](O)/C=C/C1=C(CCCCCCC(=O)O)C(=O)CC1
inactive: [1] -0.6% | [2] -0.5% | [3] 2.4%

COc1ccc(NC(=O)Nc2ccc(C(C)C)cc2)cc1
inactive: [1] 2.7% | [2] 1.5% | [3] 5.7%

CCOC(=O)C1=C(N)Oc2c(oc(CO)cc2=O)C1c1ccc(F)c(F)c1 (configuration not stated)
inactive: [1] 2.1% | [2] 0.3% | [3] -2.3%

CN(C)CCOC(=O)C(c1ccccc1)C1(O)CCCC1 (configuration not stated)
inactive: [1] 2.3% | [2] -0.3% | [3] -6%

O=c1nc2sc3ccccc3n2c(=O)n1-c1ccc(Cl)cc1
inactive: [1] 0.3% | [2] -1.6% | [3] -7.9%

CN(C)C(=O)Oc1cccc([N+](C)(C)C)c1
inactive: [1] 0.7% and -1.3% | [2] 0.2% and -0.7% | [3] 1.5% and 2.9%

CCC(=O)O[C@]1(C(=O)CCl)[C@@H](C)C[C@H]2[C@@H]3CCC4=CC(=O)C=C[C@]4(C)[C@@]3(F)[C@@H](O)C[C@@]21C
inactive: [1] -0.5% | [2] -1.2% | [3] -3.4%

COC(=O)C1=C(C)NC(C)=C(C(=O)OC)C1c1ccccc1[N+](=O)[O-]
inactive: [1] 5.8% | [2] 2.2% | [3] 2%

COc1ccccc1C(CCN(Cc1ccccc1)C(C)=O)c1ccco1 (configuration not stated)
inactive: [1] -6.5% | [2] -1.3% | [3] -0.5%

CC(C)C(=O)Nc1ccc2c3c(cccc13)CC2
inactive: [1] 1% | [2] 0.5% | [3] -3%

COc1cc(COc2ccc3c(C)c(Cc4ccccc4)c(=O)oc3c2)cc(OC)c1OC
inactive: [1] 3.5% | [2] 0.9% | [3] -2.3%

O=C(NCCO)c1ccc(Cl)c(Cl)c1
inactive: [1] -0.2% | [2] -0.6% | [3] -2.2%

O=P(c1ccccc1)(c1ccccc1)c1nc(-c2ccc(Cl)cc2)oc1N1CCOCC1
inactive: [1] -1% | [2] -1.2% | [3] 0.6%

COc1ccc2c(=O)c(-c3cnn(-c4ccccc4)c3)c(C)oc2c1
inactive: [1] -2.2% | [2] 0.9% | [3] 1.4%

COc1ccc(CCCC(=O)O)c(C)c1
inactive: [1] -0.2% | [2] 0.1% | [3] 6.1%

COc1cc(/C=C(\C#N)C(=O)N2CCc3ccccc32)ccc1O
inactive: [1] 0.6% | [2] 1.6% | [3] 0.9%

COc1ccccc1NC(=O)Cn1c(C)cc(=O)c2cccc(OC)c21
inactive: [1] -1.1% | [2] -0.9% | [3] -0.2%

Cn1c(=O)c2c(ncn2Cc2ccccc2)n(C)c1=O
inactive: [1] 3.3% | [2] 3% | [3] 7.6%

OCCC1CN(Cc2ccccc2-c2ccco2)CCN1C1CCCC1 (configuration not stated)
inactive: [1] 4.4% | [2] 0.5% | [3] 5.3%

CCOC(=O)C1(CCCc2ccccc2)CCN(C2CCN(C(C)=O)CC2)CC1
inactive: [1] 0.1% | [2] 1.4% | [3] -6.4%

c1ccc2c(c1)CCOC2CNCCCN1CCCCC1 (configuration not stated)
inactive: [1] 0.6% | [2] 1.3% | [3] -8.4%

CN1C(C(=O)Nc2ccccn2)=C(O)c2sccc2S1(=O)=O
inactive: [1] 0.5% | [2] -0.2% | [3] -1.1%

CC(=O)N1N=C(c2cccs2)CC1c1ccc(C)o1 (configuration not stated)
inactive: [1] -1.2% | [2] -0.8% | [3] 1.7%

COc1cc(SC)ccc1C(=O)NC(C)C
inactive: [1] 2.9% | [2] 2.2% | [3] 0.8%

CC1(C)Cc2ccccc2-c2nc(-c3ccccc3)oc(=O)c21
inactive: [1] -1.9% | [2] 0% | [3] -0.2%

CCc1oc2ccccc2c1C(=O)c1cc(Br)c(O)c(Br)c1
inactive: [1] -6.8% | [2] -0.5% | [3] -0.4%
